Results reported in PubChem BioAssay.
Unmarked numbers belong to inactive results. For some of these results: Measured potencies and affinities stand elsewhere. Active and inactive are the calls of the source. Unless noted, the rule behind the calls is not given here.

Tests used:
[1] = antimalarial activity against Dd2 strain (AID 2302;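 active = growth inhibition above 50% at the single 2 µM test dose, taken to imply half-maximal potency below 2 µM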;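 note: 0% = DMSO untreated growth and 100% = chloroquine plus artemisinin killed control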); conditions: P. falciparum Dd2 in RBCs, LDH growth readout, 72 h; at 2 µM; active compounds read high
[2] = human hepatoma cell viability loss – ATP luminescence, cytotoxicity control for P. falciparum antimalarial project, primary screen (AID 2303;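 active = inhibition above 50%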;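 note: 0% = DMSO wells and 100% = digitonin-killed cells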); conditions: HepG2 viability, 24-48 h, at 10 µM, active compounds read high
[3] = biological target: L-lactate dehydrogenase (Plasmodium falciparum (isolate CDC / Honduras)) (UniProt Q27743); experiment: PfLDH activity inhibition – cell lysate, 3D7 strain, counter-screen for P. falciparum growth inhibition project (AID 2304);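 note: 0% = vehicle and 100% = reference inhibitor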; conditions: P. falciparum 3D7 crude extract, LDH APAD/NBT absorbance; at 2 µM; active compounds read high
Sequence of L-lactate dehydrogenase (Plasmodium falciparum (isolate CDC / Honduras)) (Q27743 whole entry, looked up): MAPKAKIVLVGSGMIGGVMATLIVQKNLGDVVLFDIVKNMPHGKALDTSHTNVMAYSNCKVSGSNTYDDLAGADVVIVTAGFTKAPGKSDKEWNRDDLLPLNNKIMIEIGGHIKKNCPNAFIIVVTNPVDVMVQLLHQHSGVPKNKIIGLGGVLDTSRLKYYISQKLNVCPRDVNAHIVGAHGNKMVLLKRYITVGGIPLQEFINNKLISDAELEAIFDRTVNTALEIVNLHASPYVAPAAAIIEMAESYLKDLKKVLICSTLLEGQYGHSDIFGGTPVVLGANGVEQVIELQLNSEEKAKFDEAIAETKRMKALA

[4] = inhibition of 3D7 malaria parasite growth – strain 3D7 (AID 2306);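 note: 0% = DMSO wells and 100% = chloroquine plus artemisinin control wells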; conditions: P. falciparum 3D7 erythrocytic growth, LDH absorbance, 72 h; at 2 µM; active compounds read high
[5] = biological target: Calcium-dependent protein kinase 1 (Plasmodium falciparum (isolate 3D7)) (UniProt P62344); experiment: PfCDPK1 kinase inhibitors, biochemical, TCAMS library (AID 1159585; cut-off not given, nearly all actives have IC50 up to about 0.98 µM;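 note: inhibitors leave more ATP so luminescence rises with inhibition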); conditions: recombinant PfCDPK1, Kinase-Glo ATP depletion luminescence
Sequence of Calcium-dependent protein kinase 1 (Plasmodium falciparum (isolate 3D7)) (P62344 whole entry, looked up): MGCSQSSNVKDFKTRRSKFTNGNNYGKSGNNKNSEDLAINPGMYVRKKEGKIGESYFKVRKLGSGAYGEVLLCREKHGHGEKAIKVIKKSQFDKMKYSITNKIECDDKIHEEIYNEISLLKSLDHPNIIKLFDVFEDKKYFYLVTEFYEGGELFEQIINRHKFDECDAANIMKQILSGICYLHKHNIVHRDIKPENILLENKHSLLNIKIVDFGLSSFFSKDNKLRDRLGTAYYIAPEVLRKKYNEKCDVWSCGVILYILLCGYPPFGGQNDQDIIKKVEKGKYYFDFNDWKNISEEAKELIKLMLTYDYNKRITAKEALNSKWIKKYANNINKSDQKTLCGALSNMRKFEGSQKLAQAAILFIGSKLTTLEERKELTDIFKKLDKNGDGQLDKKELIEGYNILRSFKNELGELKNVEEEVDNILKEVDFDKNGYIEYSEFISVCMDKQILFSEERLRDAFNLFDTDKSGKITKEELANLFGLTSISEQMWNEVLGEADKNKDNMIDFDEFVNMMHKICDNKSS

[6] = biological target: Plasmodium falciparum protein kinase 6 (PK6, PF3D7_1337100) (UniProt Q8IDW1); experiment: PfPK6 kinase inhibitors, biochemical, TCAMS library (AID 1159586); conditions: recombinant PfPK6, Kinase-Glo ATP depletion luminescence
Sequence of Plasmodium falciparum protein kinase 6 (PK6, PF3D7_1337100) (Q8IDW1 1-305): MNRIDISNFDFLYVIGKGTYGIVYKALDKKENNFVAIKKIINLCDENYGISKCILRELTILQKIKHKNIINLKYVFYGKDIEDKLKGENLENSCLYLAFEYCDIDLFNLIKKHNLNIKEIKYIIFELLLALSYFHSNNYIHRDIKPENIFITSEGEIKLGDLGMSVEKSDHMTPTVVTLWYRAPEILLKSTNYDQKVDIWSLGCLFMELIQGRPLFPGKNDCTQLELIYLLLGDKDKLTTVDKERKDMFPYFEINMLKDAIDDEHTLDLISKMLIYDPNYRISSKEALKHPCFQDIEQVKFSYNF

[7] = biological target: Protein kinase 7 (PK7), Plasmodium falciparum 3D7 (PF3D7_0213400) (UniProt Q7YTF7); experiment: inhibition of Plasmodium PK7 catalytic activity – biochemical, TCAMS antimalarial set, Kinase-Glo luminescence (AID 1159587); conditions: recombinant PfPK7, Kinase-Glo ATP depletion luminescence
Sequence of Protein kinase 7 (PK7), Plasmodium falciparum 3D7 (PF3D7_0213400) (Q7YTF7 1-343): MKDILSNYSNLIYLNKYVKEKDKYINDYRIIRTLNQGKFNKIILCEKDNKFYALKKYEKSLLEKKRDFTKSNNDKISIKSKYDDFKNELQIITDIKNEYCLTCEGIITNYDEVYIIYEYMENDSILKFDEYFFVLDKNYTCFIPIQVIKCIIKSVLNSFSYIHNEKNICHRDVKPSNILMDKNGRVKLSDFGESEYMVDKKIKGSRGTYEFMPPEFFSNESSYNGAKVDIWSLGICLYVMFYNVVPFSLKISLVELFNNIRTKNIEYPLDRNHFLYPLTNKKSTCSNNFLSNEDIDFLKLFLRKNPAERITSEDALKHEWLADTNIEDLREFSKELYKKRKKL

[8] = biological target: Calcium-dependent protein kinase 4 (Plasmodium falciparum (isolate 3D7)) (UniProt Q8IBS5); experiment: PfCDPK4 kinase inhibitors, biochemical, TCAMS library (AID 1159588; cut-off not given, nearly all actives have IC50 up to about 0.91 µM); conditions: recombinant PfCDPK4, Kinase-Glo ATP depletion luminescence
Sequence of Calcium-dependent protein kinase 4 (Plasmodium falciparum (isolate 3D7)) (Q8IBS5 whole entry, looked up): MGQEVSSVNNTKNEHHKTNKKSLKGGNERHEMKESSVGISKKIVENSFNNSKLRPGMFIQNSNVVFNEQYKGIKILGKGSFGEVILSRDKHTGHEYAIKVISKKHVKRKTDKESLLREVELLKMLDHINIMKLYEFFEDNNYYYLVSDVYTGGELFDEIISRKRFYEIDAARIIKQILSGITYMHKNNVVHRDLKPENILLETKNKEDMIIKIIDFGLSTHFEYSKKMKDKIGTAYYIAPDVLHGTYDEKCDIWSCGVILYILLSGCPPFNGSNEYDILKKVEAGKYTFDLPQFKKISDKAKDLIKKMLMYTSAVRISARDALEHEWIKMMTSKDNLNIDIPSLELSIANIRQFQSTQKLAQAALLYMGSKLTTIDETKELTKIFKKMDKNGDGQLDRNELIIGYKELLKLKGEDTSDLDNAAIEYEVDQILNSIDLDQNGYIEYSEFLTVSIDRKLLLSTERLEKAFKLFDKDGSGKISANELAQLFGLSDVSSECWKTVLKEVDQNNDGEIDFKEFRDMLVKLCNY

Structure (SMILES)	growth inhibition [1]	inhibition [2]	inhibition [3] [%]	growth inhibition [4]	outcome [5]	outcome [6]	outcome [7]	outcome [8]
Nc1nc(N)c2c(CCc3ccc(Cl)c(Cl)c3)cccc2n1	83% (active)	51% (active)	6	101% (active)	inactive	inactive	inactive	inactive
CCCCCC(C)C(C)c1cc(O)c2c(c1)OC(C)(C)CC2(O)c1ccnn1C (stereo not drawn)	95% (active)	20%	4	98% (active)	inactive	inactive	inactive	inactive
CC(=O)Nc1ccc(OCCCCN(Cc2ccccc2C(F)(F)F)c2ccc(C#N)c(C(F)(F)F)c2)cc1	47%	-3%	1	80% (active)	inactive	inactive	inactive	inactive
Cc1cc(NC(=O)c2cccs2)ccc1OC1CCN(Cc2ccccc2)CC1	91% (active)	10%	4	95% (active)	inactive	inactive	inactive	inactive
Cc1cc(N[C@@H](CC(C)C)C(=O)NCc2cccs2)nc(NCCc2ccccc2)n1	8%	1%	-2	94% (active)	inactive	inactive	inactive	inactive
NC1=NC(CCc2ccccc2)N(c2ccc(Cl)cc2)C(N)=N1 (stereo not drawn)	20%	2%	-5	94% (active)	inactive	inactive	inactive	inactive
O=[N+]([O-])c1ccc2ncnc(Nc3ccc(F)c(Cl)c3)c2c1	65% (active)	-1%	0	100% (active)	inactive	inactive	inactive	inactive
O=C(Nc1cccc(C(F)(F)F)c1)c1cccc(S(=O)(=O)NC2CCN(CC3CCCCC3)C2)c1 (stereo not drawn)	45%	37%	-1	101% (active)	inactive	inactive	inactive	inactive
O=C(NCCc1ccccc1)c1cc(-c2cccnc2)cnc1NCC1CC1	35%	3%	6	93% (active)	inactive	inactive	inactive	inactive
CC(C)C[C@@H](C(=O)N[C@@H](CCCCNC(=O)OCc1ccccc1)C(=O)Nc1nccs1)[C@H](C)N(O)C=O	98% (active)	-2%	8	99% (active)	inactive	inactive	inactive	inactive
Nc1c2c(nc3ccc(C(=O)Nc4ccc(Br)cc4)cc13)CCCC2	99% (active)	40%	1	102% (active)	inactive	inactive	inactive	inactive
O=C(/C=C/c1ccc(Cl)cc1)Nc1ccc2nc(CN3CCCC3)ccc2c1	30%	47%	-2	85% (active)	inactive	inactive	inactive	inactive
O=C(Nc1cccc(-c2ccc(-c3nc4ccc(F)cc4[nH]3)s2)c1)c1cccnc1	72% (active)	46%	-5	100% (active)	inactive	inactive	inactive	inactive
CCOc1ccc(C2CCN(CCCCNC(=O)c3ccc(NC(=O)c4ccc(Cl)cc4)cc3)CC2)c(OCC)c1	95% (active)	14%	0	101% (active)	inactive	inactive	inactive	inactive
CC(C)C(C(=O)Nc1ccc2c(c1)OCO2)c1ccc(Cl)cc1 (stereo not drawn)	89% (active)	25%	-7	98% (active)	inactive	inactive	inactive	inactive
Cn1nc(C(F)(F)F)c(-c2ccc(F)cc2)c1NC(=O)Nc1ccc(F)cc1F	98% (active)	11%	-2	100% (active)	inactive	inactive	inactive	inactive
Cc1cc(CNC(=O)[C@H](CC2CCCCC2)Nc2ccc(C#N)c3ccccc23)c(C(F)(F)F)o1	55% (active)	13%	3	87% (active)	inactive	inactive	inactive	inactive
COc1ccc2nccc(N3CCN(CCNCc4ccc5c(n4)NC(=O)CO5)CC3)c2n1	12%	10%	1	98% (active)	inactive	inactive	inactive	inactive
Clc1ccc(-c2cc3c(NCc4ccncc4)nccc3s2)cc1	8%	26%	-1	98% (active)	inactive	inactive	inactive	inactive
C=CCC(C)n1ncc2c3c(N)nc(N)nc3ccc21 (stereo not drawn)	95% (active)	66% (active)	-3	93% (active)	inactive	inactive	inactive	inactive
c1ccc(COc2ccc(Cn3ccc(-c4ccc(-n5ccnc5)cc4)n3)cc2)cc1 (tested in a mixture with another compound)	67% (active)	2%	-1	94% (active)	inactive	inactive	inactive	inactive

Structure (SMILES)	growth inhibition [1]	inhibition [2]	inhibition [3] [%]	growth inhibition [4]	outcome [5]	outcome [6]	outcome [7]	outcome [8]
COc1ccc(CNC2CCN(C)CC2)cc1-c1ccc(S(=O)(=O)NCc2ccccc2)c(C)c1	98% (active)	81% (active)	3	100% (active)	inactive	inactive	inactive	inactive
N#Cc1ccc(Sc2nnc(-c3ccccc3Cl)n2CC2CCCCC2)cc1[N+](=O)[O-]	34%	30%	1	85% (active)	inactive	inactive	inactive	inactive
Cc1cccc(CNc2ncc(C)c(NCCC(=O)Nc3ccccc3)n2)c1	10%	18%	5	81% (active)	inactive	inactive	inactive	inactive
Cc1ccc2nc(Nc3ccc(Nc4nc5ccc(C)cc5[nH]4)c(C)c3)[nH]c2c1	94% (active)	12%	6	99% (active)	inactive	inactive	inactive	inactive
O=C(Cn1c(CCc2cccc(F)c2F)nc(=O)c2ccccc21)N(Cc1ccc(-c2ccc(C(F)(F)F)cc2)cc1)C1CCN(C2CCOCC2)CC1	76% (active)	97% (active)	-2	101% (active)	inactive	inactive	inactive	inactive
Cc1cc(NC(=O)NCCN2CCC(NC(=O)c3ccc(Cl)cc3)CC2)c2ccccc2n1	54% (active)	-4%	-2	90% (active)	inactive	inactive	inactive	inactive
CCC(C)NS(=O)(=O)c1ccc2nc(Nc3ccc(C)cc3)n(C3CCCCC3)c2c1 (stereo not drawn)	97% (active)	-9%	-4	97% (active)	inactive	inactive	inactive	inactive
COc1cccc(-c2ccc(C(=O)NC3CCN(Cc4ccc(C(C)(C)C)cc4)CC3)s2)c1	23%	43%	-2	85% (active)	inactive	inactive	inactive	inactive
FC(F)(F)c1ccc2nc(-c3ccc(-c4cccc(CN5CCC(CCN6CCCCC6)CC5)c4)cc3)[nH]c2c1	96% (active)	100% (active)	-5	101% (active)	inactive	inactive	inactive	inactive
CC(C)c1ccc(CN2CCC(NC(=O)c3ccc(-c4ccccc4F)s3)CC2)cc1	13%	46%	2	81% (active)	inactive	inactive	inactive	inactive
COc1ccc2c(NN=Cc3ccc([N+](=O)[O-])cc3)ccnc2c1	98% (active)	-1%	-1	100% (active)	inactive	inactive	inactive	inactive
CC(=O)Nc1ncc(C(=O)Nc2cccc(-c3ccc(-c4nc5ccc(F)cc5[nH]4)cc3)c2)s1	78% (active)	18%	4	94% (active)	inactive	inactive	inactive	inactive
Cc1cccc2[nH]c(-c3ccc(-c4ccc(CN5CCC(N)C5)cc4)s3)nc12 (stereo not drawn)	98% (active)	21%	-11	100% (active)	inactive	inactive	inactive	inactive
O=C(Nc1ccc(Cn2ncc(N3CCCNCC3)c(Cl)c2=O)cc1)Nc1ccc(C(F)(F)F)cc1	58% (active)	12%	4	90% (active)	inactive	inactive	inactive	inactive
COc1ccc(-c2cccc(NC(=O)c3ccc(C#N)cc3)c2)cc1CN1CCCC1	15%	30%	-5	98% (active)	inactive	inactive	inactive	inactive
Nc1c2c(nc3ccc(NC(=O)Cc4ccccc4)cc13)CCCC2	-2%	9%	6	101% (active)	inactive	inactive	inactive	inactive
CCCC1N=C(N)N=C(N)N1c1cccc([N+](=O)[O-])c1 (stereo not drawn)	1%	-4%	3	96% (active)	inactive	inactive	inactive	inactive
COCc1cc(C)nc2sc(C(=O)Nc3cc(C(C)(C)C)ccc3O)c(N)c12	57% (active)	-9%	-2	85% (active)	inactive	inactive	inactive	inactive
CCC(C)OC(=O)C1=C(C)NC2=C(C(=O)CC(c3ccc(OC)c(OC)c3)C2)C1c1ccc(C)o1 (stereo not drawn)	82% (active)	6%	2	93% (active)	inactive	inactive	inactive	inactive
COc1cccc(C(=O)[C@H]2C[C@@H]2CN(C)CCC(O)c2ccc(Cl)c(Cl)c2)c1 (stereo partly drawn)	95% (active)	17%	-2	99% (active)	inactive	inactive	inactive	inactive
